Records with an inconclusive call do not appear. A call without a number means that no potency is given here. Active and inactive are the calls of the source. Calls follow the shape of the dose curve; as a rule, active = well fitted curve in the direction sought with a large enough effect; inconclusive = small, poorly fitted or top-dose-only effect, or another doubt; inactive = no such curve, though single readings can be large or run the other way.
test: Secondary Assay for Inhibitors of Human Cdc-like kinase 4 (Clk4): HEK-293 Cell Viability Assay; conditions: HEK-293 viability, ATP luminescence (CellTiter-Glo), 24/48 h; series mostly up to 46.1 µM;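 also: cytotoxic hits lower the ATP light signal so activity reflects loss of viability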
Method: NIH Molecular Libraries Probe Production Centers Network [MLPCN] NIH Chemical Genomics Center [NCGC] MLPCN Grant: 1R03MH084827-01 Assay Submitter (PI): Tom Misteli NCGC Assay Overview: Cytotoxicity of the active compounds in the Clk4 screens was assessed using the CellTiter-Glo Luminescent Cell Viability Assay kit (Promega, USA) in the HEK-293 (ATCC) cell line. CellTiter-Glo measures the intracellular ATP present in metabolically active cells using Ultra-Glo as the luciferase to detect ATP levels. In brief, the luciferase in the buffer catalyzes the oxidation of luciferin to oxyluciferin and light which is dependent on ATP. […] Wells treated with various concentrations of cycloheximide (Sigma) and DMSO, and wells with media alone were used as positive and negative controls, respectively. […] [1] http://www.promega.com/tbs/tb288/tb288.pdf
NCGC Assay Protocol Summary: HEK-293 cells were grown in a flask up to 80% confluence. Cells were trypsinized, washed, and resuspended in MEM Eagle + 10% FBS + 1% pen-strep media at a concentration of 120 cells/uL. Five uL/well of cell solution was dispensed into a 1536-well assay plates (Greiner, solid white medium-binding plates) with Aurora Discovery BioRAPTR Flying Reagent Dispenser (FRD; Beckton-Dickenson). Cells were pre-incubated at 37 degree Celsius, 5% CO2 for four hours. Compound and control solutions (23nL) were then transferred to the assay plate using the Kalypsys 1536-pin tool. Assay plates were re- incubated at 37 degree Celsius, 5% CO2. After 24 or 48 hours, five uL of CellTiter Glo detection reagent was added. Luminescence signal was read with Perkin Elmer ViewLux plate reader after 30 min room temperature incubation.
Potency is read from the fitted curve at half-maximal effect.

Compound	Potency
COc1cccc(Nc2ncc3nc(-c4cn(C)c5ccccc45)c(=O)n(CCC#N)c3n2)c1	7.91 µM (active)
CCN(CCc1cn(C)cn1)c1ncnc2ccc(-c3ccc4c(c3)OCO4)cc12	inactive
CCCN(Cc1cccs1)c1ncnc2ccc(-c3ccc4c(c3)OCO4)cc12	inactive
CC(Nc1ncnc2ccc(-c3ccc4c(c3)OCO4)cc12)c1ccco1 (stereo not given)	inactive
Cc1csc(CNc2ncnc3ccc(-c4ccc5c(ccn5C)c4)cc23)c1	inactive
CC(O)c1ccc(-c2ccc3ncnc(N4CCOCC4)c3c2)o1 (stereo not given)	inactive
CCOC(=O)c1ccoc1-c1ccc2ncnc(NCc3ccc(C)o3)c2c1	inactive
c1c[nH]c(CNc2ncnc3ccc(-c4ccoc4)cc23)n1	inactive
Cc1cccc(CNc2ncnc3ccc(-c4cccc(Cl)c4)cc23)c1	inactive
CCOC(=O)c1ccc(-c2ccc3ncnc(NCc4ccc(C)o4)c3c2)o1	inactive
CCN(Cc1cccs1)c1ncnc2ccc(-c3ccc4c(c3)OCO4)cc12	inactive
Cc1ccsc1CN(C)c1ncnc2ccc(-c3ccc(COC(=O)N(C)C)o3)cc12	inactive
c1cncc(CNc2ncnc3ccc(-c4ccco4)cc23)c1	inactive
c1cncc(-c2ccc3ncnc(NCc4ccc5c(c4)OCO5)c3c2)c1	inactive
Cc1cc(CNc2ncnc3ccc(-c4ccc5c(c4)OCO5)cc23)c(C)o1	inactive
Cc1cccc(CNc2ncnc3ccc(-c4ccc5c(c4)OCO5)cc23)c1	inactive
CCN1/C(=C/C(C)=O)Sc2ccc(OC)cc21	inactive
Cc1cccc(CNc2ncnc3ccc(-c4cccc(C)c4)cc23)c1	inactive
c1cncc(CNc2ncnc3ccc(-c4ccc5c(c4)OCO5)cc23)c1	inactive
O=C(O)c1ccc(-c2ccc3ncnc(NCC4CCCO4)c3c2)o1 (stereo not given)	inactive

Compound	Potency
c1cncc(CNc2ncnc3ccc(-c4ccoc4)cc23)c1	inactive
Cc1cccc(CNc2ncnc3ccc(-c4cccnc4)cc23)c1	inactive
Cc1csc(CNc2ncnc3ccc(-c4ccc(C(C)O)o4)cc23)n1 (stereo not given)	inactive
CC(=O)c1ccc(-c2ccc3ncnc(NCc4ccc(C)o4)c3c2)o1	inactive
c1cncc(CNc2ncnc3ccc(-c4cccnc4)cc23)c1	inactive
Cc1csc(CNc2ncnc3ccc(-c4ccco4)cc23)c1	inactive
Clc1ccccc1-c1ccc2ncnc(NCc3cccs3)c2c1	inactive
Cc1csc(CNc2ncnc3ccc(-c4ccc5c(c4)OCCO5)cc23)c1	inactive
c1nc(NCc2ccc3c(c2)OCO3)c2cc(-c3ccoc3)ccc2n1	inactive
Fc1c(-c2ccc3ncnc(NCc4cccs4)c3c2)ccc2c1OCO2	inactive
Cc1ccc(CN(C)c2ncnc3ccc(-c4ccc(C(=O)O)o4)cc23)o1	inactive
Cc1ccc(CN(C)c2ncnc3ccc(-c4ccc(CO)o4)cc23)o1	12.5 µM (active)
Cc1csc(CNc2ncnc3ccc(-c4ccc5c(c4)OCO5)cc23)c1	inactive
Fc1cccc(CNc2ncnc3ccc(-c4ccccc4Cl)cc23)c1	inactive
Cc1csc(CNc2ncnc3ccc(-c4ccc5c(c4)OCO5)cc23)n1	inactive
c1nc(NCc2ccc3c(c2)OCO3)c2cc(-c3ccc4c(c3)OCCO4)ccc2n1	inactive
c1nc(NCc2ccoc2)c2cc(-c3ccc4c(c3)OCO4)ccc2n1	inactive
Cc1occc1-c1ccc2ncnc(NCc3ncc[nH]3)c2c1	inactive
CCNC(=O)c1ccc(-c2ccc3ncnc(NCc4ccc(C)o4)c3c2)o1	inactive
Cc1nc(C(C)N(C)c2ncnc3ccc(-c4ccc5c(c4)OCO5)cc23)cs1 (stereo not given)	inactive

Reference: PubChem BioAssay AID504534 (National Center for Advancing Translational Sciences (NCATS), 2011)
